Assay outcomes deposited in PubChem BioAssay by National Center for Advancing Translational Sciences (NCATS).
Giardia FBPA inh: inhibitors of Giardia lamblia fructose-1,6-bisphosphate aldolase; purified Giardia FBPA; Potency, µM (series often up to 59.6 µM), actives largely listed as inhibitors; 290,000 tested, 0.71% active; AID 2451; also: nearly all actives have a fitted effect of over 55% in size
Target sequence (A8B2U2 whole entry, looked up): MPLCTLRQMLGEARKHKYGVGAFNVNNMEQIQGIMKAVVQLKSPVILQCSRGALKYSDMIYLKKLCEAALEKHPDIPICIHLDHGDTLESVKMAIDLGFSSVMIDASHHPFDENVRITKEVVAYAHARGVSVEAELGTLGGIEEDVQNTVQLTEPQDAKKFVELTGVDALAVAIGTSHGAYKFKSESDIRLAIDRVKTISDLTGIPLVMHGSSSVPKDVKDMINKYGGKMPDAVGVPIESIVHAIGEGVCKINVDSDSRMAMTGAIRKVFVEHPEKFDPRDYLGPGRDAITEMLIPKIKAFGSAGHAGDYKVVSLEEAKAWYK
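Giardia FBPA (40 nM reagent) was preincubated 10 min at RT with compound (up to 57.5 uM final), then substrate plus GAPDH/TPI/NAD/arsenate coupling system with diaphorase/resazurin was added; resorufin fluorescence (525/598 nm) was read after 20 min.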
Shiga inhibitor: Shiga toxin inhibition | Vero cells, Shiga toxin protein synthesis inhibition reporter | inhibition, % at 38.7 µM | 290,000 tested, 9.2% active | AID 2315; in the data active = inhibition mostly above about 28%, no sharp cut-off; inactive = mostly below about 43%
CHX counter: counter-screen for Shiga toxin inhibitors: cycloheximide protein synthesis inhibition. max response, %. AID 2314. cell reporter, cycloheximide protein synthesis inhibition counterscreen. 300,000 tested, 12% active; in the data active = max response mostly above about 13%, no sharp cut-off; inactive = mostly below about 14%; also: read at 38.3 µM for the half of the compounds with a filed dose
Pf growth 48h: P. falciparum growth inhibition at 48 hours (one generation); Potency, µM (doses to about 28.7 µM), actives largely listed as inhibitors; P. falciparum luciferase growth in erythrocytes, 48 h; 310,000 tested, 5.9% active
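Firefly luciferase activity from engineered P. falciparum reports growth; inhibitors lower the luminescent signal. Cultures contained 2% hematocrit erythrocytes at 0.1% final parasitemia.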
Pf growth 96h: P. falciparum growth inhibition at 96 hour, primary screen for plastid delayed-death inhibitors | 320,000 tested, 6.9% active | Potency, µM (series often up to 28.7 µM), actives largely listed as inhibitors | AID 504834 | P. falciparum luciferase reporter growth, 96 h
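Luminescence readout: decreased luciferase signal marks inhibited growth of reporter-expressing P. falciparum in infected red cells (2% hematocrit, 0.05% parasitemia final), exposed to compound two generations (96 h, 37 C, 5% CO2).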
NS1 function inh: blocks influenza NS1 protein function | 270,000 tested, 0.4% active | Potency, µM (highest dose often 46.1 µM); calls by dose curve; also: actives are rising curves; nearly all actives have a fitted effect of over 50% in size
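S. cerevisiae expressing influenza A NS1, grown in glucose, washed, then diluted 1:100 into pH 6.0 -URA galactose medium with 23 nl compound. Growth recovery read as OD600; NS1-free strain serves as control.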
Numbers stand for hits; [ ] = another dose, or the depositor's remark. A selection: hits, their analogues and other compounds. The true share with any hit is near 21%. Unless noted, calls follow the shape of the dose curve; as a rule, active = well fitted curve in the direction sought with a large enough effect; inconclusive = small, poorly fitted or top-dose-only effect, or another doubt; inactive = no such curve, though single readings can be large; an effect the other way counts as inactive or inconclusive.

`C[N+]1([O-])[C@@H]2Cc3cc4c(cc3[C@@H]1Cc1cc3c(cc12)OCO3)OCO4` (some centres undefined) gave Giardia FBPA inh inactive, Shiga inhibitor inactive, CHX counter inactive, Pf growth 48h inactive, Pf growth 96h inactive and NS1 function inh inactive.
Screening CCC(=O)Nc1ccc(NC(=O)c2ccc3c(c2)OCO3)cc1 returned Giardia FBPA inh inactive, Shiga inhibitor inactive, CHX counter inactive and NS1 function inh inactive.
For O=c1c(-c2ccc(O)cc2)coc2c(C3OC(CO)C(O)C(O)C3O)c(O)ccc12 (centres undefined) the results were Giardia FBPA inh inactive.
COc1ccc(S(=O)(=O)n2nc(-c3cc(OC)c(OC)c(OC)c3)cc2N)cc1OC was read as Giardia FBPA inh inactive, Shiga inhibitor inactive, CHX counter inactive, Pf growth 48h inconclusive, Pf growth 96h inconclusive and NS1 function inh inactive.
For COc1ccccc1CNC(=O)c1ccccc1C(=O)NC(C)(C)C(=O)NCc1ccccc1OC the results were Giardia FBPA inh inactive, Shiga inhibitor inactive, CHX counter inactive, Pf growth 48h inactive, Pf growth 96h 13.1µM and NS1 function inh inactive.
Screening Cc1cccc(C(=O)N/N=C/c2ccc(OC3CSC3)cc2)c1 returned Giardia FBPA inh inactive, Shiga inhibitor inactive, CHX counter 24.0, Pf growth 48h inconclusive, Pf growth 96h inactive and NS1 function inh inactive.
For CCCCCCCC/C=C\CCCCCCCC(=O)N[C@@H](CO)Cc1ccc(O)cc1 the results were Giardia FBPA inh inactive.
Screening Cc1nn(C)cc1/C=N\NC(=O)Cc1ccc([N+](=O)[O-])cc1 returned Giardia FBPA inh inactive, Shiga inhibitor inactive, CHX counter inactive, Pf growth 48h inactive, Pf growth 96h inactive and NS1 function inh inactive.
`Cc1ccc(C)c(C(=O)COC(=O)C(C)N2C(=O)C3C4CCC(C4)C3C2=O)c1` (centres undefined) gave Shiga inhibitor inactive, CHX counter inactive, Pf growth 48h inactive, Pf growth 96h inconclusive and NS1 function inh inactive.
`CCOC(=O)c1nnc2cc(-c3ccccc3)nn2c1C` gave Giardia FBPA inh inactive, Shiga inhibitor inactive, CHX counter 28, Pf growth 96h 15µM and NS1 function inh inactive.
`CCn1cc(Br)c(C(=O)Nc2cccc(Cl)c2)n1` gave Giardia FBPA inh inactive, Shiga inhibitor 73, CHX counter 18, Pf growth 48h inactive, Pf growth 96h inactive and NS1 function inh inactive.
Cc1ccc(NC(=O)CCN2C(=O)NC3(CCCC3)C2=O)c(C)c1 was read as Pf growth 48h inactive and Pf growth 96h inactive.
For COc1ccccc1N1CCN(C(=S)Nc2ccccc2)CC1 the results were Giardia FBPA inh inactive, CHX counter inactive, Pf growth 48h inactive, Pf growth 96h inconclusive and NS1 function inh inactive.
For CCNC(=S)NNC(=O)c1cc(-c2cc(C)ccc2C)nc2ccccc12 the results were Giardia FBPA inh inactive, Shiga inhibitor inactive, CHX counter inactive, Pf growth 48h inconclusive, Pf growth 96h 5.2µM and NS1 function inh inactive.
`Cc1cc(Cl)c(S(=O)(=O)N2CCN(c3ccc(F)cc3)CC2)cc1OCC(=O)NC1CCCCC1` gave Giardia FBPA inh inactive, Shiga inhibitor inactive, CHX counter inactive, Pf growth 96h 6.6µM and NS1 function inh inactive.
`CCCN(C(=O)CSCc1c(C)noc1C)c1c(N)n(Cc2ccccc2)c(=O)[nH]c1=O` gave Pf growth 48h inactive and Pf growth 96h inactive.
Screening O=C(Nc1ccccc1-c1nnc(SCc2ccc(Cl)cc2)o1)c1ccccc1 returned Giardia FBPA inh inactive, Shiga inhibitor inactive, CHX counter inactive, Pf growth 48h 13.1µM, Pf growth 96h inactive and NS1 function inh inactive.
For Cc1ccc(C(=O)n2ncn(C)c2=S)cc1 the results were Giardia FBPA inh inactive, Shiga inhibitor inactive, CHX counter inactive, Pf growth 48h inactive, Pf growth 96h inactive and NS1 function inh inactive.
`CCOC(=O)c1cnn(Cc2ccccc2)c1N` gave Giardia FBPA inh inactive, Shiga inhibitor inactive, CHX counter inactive, Pf growth 48h inactive, Pf growth 96h inactive and NS1 function inh inactive.
COc1ccc([N+](=O)[O-])cc1NCC(=O)Nc1cc(S(=O)(=O)N2CCCCC2)ccc1C was read as Pf growth 48h 12µM and Pf growth 96h inconclusive.
Screening O=C(Nc1ccc(Cl)cc1)c1ccc2c(=O)n3c(nc2c1)CCCCC3 returned Giardia FBPA inh inactive, Shiga inhibitor 40.7, CHX counter 54.0, Pf growth 48h inactive, Pf growth 96h inactive and NS1 function inh inactive.
`Nc1ccc(C(=O)OCc2csc(-c3ccccc3)n2)cc1[N+](=O)[O-]` gave Giardia FBPA inh inactive, Shiga inhibitor inactive, CHX counter inactive, Pf growth 48h inactive, Pf growth 96h inactive and NS1 function inh inactive.
CCOC(=O)c1ccc(-c2ccc(-c3cc(=O)oc4cc(OC)c(OC)c(OC)c34)cc2)cc1 was read as Giardia FBPA inh inactive, Shiga inhibitor inactive and CHX counter inactive.
For COc1ccc(S(=O)(=O)N2CCCCCC2)cc1NC(=O)Cc1ccccc1F the results were Giardia FBPA inh inactive, Shiga inhibitor inactive, CHX counter inactive, Pf growth 48h inconclusive, Pf growth 96h inconclusive and NS1 function inh inactive.
`C=CCN(c1ccccc1Cl)S(=O)(=O)c1cccc(C(=O)OCC(=O)N(C)C2CCS(=O)(=O)C2)c1` (centres undefined) gave Giardia FBPA inh inactive, Shiga inhibitor inactive, CHX counter inactive, Pf growth 48h inactive and Pf growth 96h inactive[5.75 µM].
For O=S(=O)(Nc1cccc2cccnc12)c1ccccc1O the results were Giardia FBPA inh 19.9µM, Shiga inhibitor inactive and CHX counter inactive.
`[N-]=[N+]=CC(=O)C(c1ccccc1)(c1ccccc1)c1ccccc1` gave Giardia FBPA inh inactive, Shiga inhibitor inactive, CHX counter inactive, Pf growth 48h inconclusive, Pf growth 96h inconclusive and NS1 function inh inconclusive.
`COc1ccccc1CNC(=O)CN(C)S(=O)(=O)c1ccc(Br)s1` gave Giardia FBPA inh inactive, Shiga inhibitor 57, CHX counter 21, Pf growth 48h inactive, Pf growth 96h inactive and NS1 function inh inactive.
`CCCCC[CH2][Hg][S]C1=C2N=CNC2NC(N)=N1` (centres undefined) gave NS1 function inh inactive.
Screening Cc1ccc(CNC(=O)CN(c2ccc(Cl)cc2)S(C)(=O)=O)cc1 returned Giardia FBPA inh inactive, CHX counter 12.1, Pf growth 48h inactive, Pf growth 96h inconclusive and NS1 function inh inactive.
`Cn1nnc(NC(=O)c2ccc(C(C)(C)C)cc2)n1` gave Giardia FBPA inh inactive, Shiga inhibitor 45, CHX counter 46, Pf growth 48h 9.3µM, Pf growth 96h inactive and NS1 function inh inactive.
